Activity calls are given as the source filed them. How the source made its calls: active means hit-call score of the fitted dose curve at least 0.9, where 1 is the maximum; inactive means score below 0.9.
assay: BSK_3C_TissueFactor: BioMAP Diversity Plus: 3C Assay for Tissue Factor Biomarker Activity (AID 2282997); conditions: BioMAP 3C HUVEC, tissue factor biomarker readout; actives raise or lower the signal
Method in brief: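 After a 24 h chemical exposure of primary human umbilical vein endothelial cells, Tissue Factor levels were quantified by ELISA.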

Row | Compound | outcome | AC50
1 | OC(Cc1ccccc1Cl)(Cn1cncn1)C1(Cl)CC1 (stereo not drawn) | inactive | –
2 | O=S(=O)(C(Cl)(Cl)Cl)C(Cl)(Cl)Cl | – | 1.11 µM (active)
3 | Cc1cc(Cl)ccc1OC(C)C(=O)O (stereo not drawn) | inactive | –
4 | O=C(Cc1ccccc1)OCCc1ccccc1 | inactive | –
5 | CCOP(=S)(OCC)OP(=S)(OCC)OCC | inactive | –
6 | O=[N+]([O-])c1ccc(Nc2ccccc2)cc1 | inactive | –
7 | C[C@]12CC[C@@H](O)C[C@@H]1CC[C@@H]1[C@@H]2CC[C@]2(C)C(=O)CC[C@@H]12 | inactive | –
8 | Oc1cccc(-c2ccccc2)c1 | inactive | –
9 | NC(=O)CCl | inactive | –
10 | O=c1oc2ccccc2c(O)c1C(CC(O)c1ccc(-c2ccc(Br)cc2)cc1)c1ccccc1 (stereo not drawn) | – | 12.7 µM (active)
11 | C#CCOC(=O)/C=C(C)/C=C/CC(C)CCCC(C)C (stereo not drawn) | inactive | –
12 | CCCCCCCCCCCCN(C)C | inactive | –
13 | CCOC(=O)CCN(SN(C)C(=O)Oc1cccc2c1OC(C)(C)C2)C(C)C | – | 31.1 µM (active)
14 | Cc1ccccc1OP(=O)(Oc1ccccc1C)Oc1ccccc1C | – | 5.08 µM (active)
15 | O=S(=O)(c1ccc(Cl)cc1)c1cc(Cl)c(Cl)cc1Cl | inactive | –
16 | N#CCCC(Br)(C#N)CBr (stereo not drawn) | – | 7.47 µM (active)
17 | CCOC(=O)CC(=O)CCl | inactive | –
18 | O=C1C=CC(=O)c2ccccc21 | – | 1.93 µM (active)
19 | CC(C)(COCC1CO1)COCC1CO1 (stereo not drawn) | – | 3.97 µM (active)

Row | Compound | outcome | AC50
20 | Oc1ccc(Cc2ccc(O)cc2)cc1 | inactive | –
21 | CC(C=O)Cc1ccc2c(c1)OCO2 (stereo not drawn) | inactive | –
22 | Nc1c(Oc2ccccc2)cc(O)c2c1C(=O)c1ccccc1C2=O | inactive | –
23 | CC(C)(C)c1cc([N+](=O)[O-])cc(C(C)(C)C)c1O | – | 3.94 µM (active)
24 | Oc1c(Cl)cc(Cl)cc1Cl | inactive | –
25 | [Cl][Sn]([c]1ccccc1)([c]1ccccc1)[c]1ccccc1 | – | 0.297 µM (active)
26 | CC1(C)[C@H](C(=O)O[C@H](C#N)c2cccc(Oc3ccccc3)c2)[C@@H]1/C=C(\Cl)C(F)(F)F | inactive | –
27 | Cc1ccc(OP(=O)(Oc2ccc(C)cc2C)Oc2ccc(C)cc2C)c(C)c1 | inactive | –
28 | O=[N+]([O-])c1cccc2ccccc12 | inactive | –
29 | Cc1ccc2nc3sc(=O)sc3nc2c1 | inactive | –
30 | c1ccc(-c2cccc(-c3ccccc3)c2)cc1 | – | 4.68 µM (active)
31 | CCC(C)(C#N)N=NC(C)(C#N)CC (stereo not drawn) | inactive | –
32 | CCN(CC)C(=O)C(Cl)=C(C)OP(=O)(OC)OC | inactive | –
33 | CCOP(=O)(OCC)OC(=CCl)c1ccc(Cl)cc1Cl | – | 20 µM (active)
34 | Cc1cccc(OP(=O)(Oc2cccc(C)c2)Oc2cccc(C)c2)c1 | inactive | –
35 | OCCCCO | inactive | –
36 | Cc1ccccc1OP(=O)(Oc1ccccc1)Oc1ccccc1 | – | 20 µM (active)
37 | COCC(=O)N(c1c(C)cccc1C)[C@H](C)C(=O)OC | inactive | –
38 | CCCCOC(=O)COC(=O)c1ccccc1C(=O)OCCCC | inactive | –
